Source: PubChem BioAssay
SW480 rereplic = A quantitative high throughput screen for small molecules that induce DNA re-replication in SW480 colon adenocarcinoma cells; 1.8% of 340,000 active; Potency, µM (doses to about 46.1 µM), for the others: top-dose re-replication activation, usual class: activators; SW480 DNA re-replication, Hoechst DNA content imaging, 48 h; further: % of control where 0% means no effect; nearly all actives have a fitted effect of over 55% in size
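Readout is total intensity of Hoechst-stained nuclei, excited at 405 nm and collected at 500-530 nm. Compound treatment lasted 48 hr at 37 C in 5% CO2 before staining.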
HT1080NT lethal = qHTS for induction of synthetic lethality in tumor cells producing 2HG: qHTS for the HT-1080-NT fibrosarcoma cell line; HT-1080-NT fibrosarcoma viability, CellTiter-Glo ATP luminescence, 48 h; Potency, µM (doses to about 46.1 µM), inactives show at the highest dose activity, negative = less viability, most hits filed as cytotoxic; 1.6% of 360,000 active; AID 686970, 2013;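 further: NT is the 2HG producing partner of a matched IDH1 knockdown line; 0% = DMSO-treated cells and -100% = media-only wells without cells; nearly all actives have a fitted effect of over 55% in size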
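HT-1080-NT; 750 cells/well; 5% FBS RPMI; 48 h compound, 37 degrees C; CellTiter-Glo luminescence; curve fitting and curve-class assignment.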
MCF10A rereplic = A quantitative high throughput screen for small molecules that induce DNA re-replication in MCF 10a normal breast cells; AID 624296, 2012; Potency, µM (series often up to 46.1 µM), without a hit: top-dose activity, positive = re-replication, usual class: activators; MCF 10A DNA re-replication, Hoechst nuclear intensity, 48 h; 2.9% of 350,000 active; further: % of control where 0% means no effect; nearly all actives have a fitted effect of over 50% in size
KB-3-1 cytotox = qHTS assay for MDR1-selective chemotherapeutics: Primary screen using the parental adenocarcinoma cell KB-3-1 | KB-3-1 viability, CellTiter-Glo ATP luminescence, 72 h | Potency, µM (series often up to 46.1 µM), actives largely listed as cytotoxic | 1.4% of 400,000 active | AID 1347075, 2019; further: on the % scale 0 is the no-effect control and ±100 the full control effect; nearly all actives have a fitted effect of over 60% in size
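Parental KB-3-1 adenocarcinoma cells in phenol-red-free DMEM with 10% FBS were pin-treated with compounds at several concentrations, incubated 72 h at 37 °C, and viability read by CellTiter-Glo luminescence; concentration-effect curves were fitted after normalization.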
HT1080 IDH1KD tx = qHTS for induction of synthetic lethality in tumor cells producing 2HG: qHTS for the HT-1080-IDH1KD cell line; 2% of 360,000 active; HT-1080 IDH1 knockdown viability, ATP luminescence, 48 h; Potency, µM (highest dose often 46.1 µM), for the others: at the highest dose activity, negative = toxicity, actives largely listed as cytotoxic;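 further: 0% = DMSO wells and -100% = cell-free medium wells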
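Cytotoxicity counter-line: IDH1KD HT-1080, 48 h, CellTiter-Glo. Curves classed by r2, magnitude and activity.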
KB-V1 cytotox = qHTS assay for MDR1-selective chemotherapeutics: Primary screen using the drug-selected MDR subline cells KB-V1; KB-V1 MDR cells viability, CellTiter-Glo, 72 h; Potency, µM (highest dose often 46.1 µM), usual class: cytotoxic; 3.4% of 400,000 active; further: on the % scale 0 is the no-effect control and ±100 the full control effect; nearly all actives have a fitted effect of over 60% in size
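Cells of the MDR subline KB-V1 are plated, dosed with compound at multiple concentrations, and incubated 72 h at 37 degrees C; CellTiter-Glo is then added and luminescence read after 10 min.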
* = called active by the depositor; i = inactive; ? = inconclusive; · = not tested or not shown; [ ] = remark or other dose. This is a sample that favours compounds with a hit; in the whole collection about 8% have one here. The call rests on the fitted dose curve; in most records, active means well fitted curve in the direction sought with a large enough effect; inconclusive means small, poorly fitted or top-dose-only effect, or another doubt; inactive means no such curve, though single readings can be large; an effect the other way counts as inactive or inconclusive. Potency means the concentration at half of the fitted maximal effect.

SMILES	SW480 rereplic	HT1080NT lethal	MCF10A rereplic	KB-3-1 cytotox	HT1080 IDH1KD tx	KB-V1 cytotox
O=C(COc1ccccc1)N(Cc1nnc(-c2ccccc2Cl)o1)C1CC1	-1.2%	-4.1%	2.6%	i	1.5%	i
COC(=O)CNC(=O)/C=C/c1cc(Br)ccc1OC	?	12.5%	-16.3%	i	12.1%	i
C=CCNC(=S)/N=c1/scc(C)n1C	-10.4%	6.9%	?	i	2.9%	i
c1ccc(CSc2nnc(-c3ccccc3)c(-c3ccccc3)n2)cc1	?	-20.3%	8.2µM*	i	-1.9%	18.4µM*
O=C(CNc1cc(S(=O)(=O)N2CCOCC2)ccc1NCC1CCCO1)Nc1ccccc1F (stereo unspecified)	-3.7%	7.7%	1.8%	i	9.1%	i
Oc1ccc(Nc2nc3ccccc3nc2Nc2ccc(O)cc2)cc1	4.61µM*	23.1µM*	1.46µM*	i	11.6µM*	?
O=c1[nH]c2cc([N+](=O)[O-])ccc2c2ccccc12	2.8%	-13.5%	1.2%	i	?	?
Cc1nc(Nc2ccc(Cl)cc2)c2oc3ccccc3c2n1	-3.1%	-2.0%	?	i	-5.0%	i
Cc1cc(-c2cccnc2)c(C#N)c(SCc2cccc(F)c2)n1	0.3%	-13.1%	-1.1%	i	?	11.6µM*
CC1=CC(C)(C)N(C(=O)c2ccc(F)cc2)c2cc3c(cc21)OCO3	14.0%	-0.9%	?	20.6µM*	4.0%	13µM*
COc1ccc(OC)c(/C=C/c2nc3ccccc3[nH]c2=O)c1	20.6µM*	-27.0%	13µM*	i	-20.3%	i
O=C(Nc1cccnc1)c1ccc([N+](=O)[O-])o1	?	?	7.31µM*	?	?	?
O=C1CCC/C(=N\NC(=O)c2ccc(CSc3cccc4cccnc34)cc2)C1	-11.2%	-19.9%	-2.0%	i	-4.1%	i
O=C(/C=C/c1cccc([N+](=O)[O-])c1)c1ccc([N+](=O)[O-])o1	?	5.8µM*	1.64µM*	?	5.8µM*	i
O=C(COc1ccc(C(=O)c2ccc(F)cc2)cc1)Nc1cccc(S(=O)(=O)N2CCOCC2)c1	-1.9%	-12.5%	10.1%	i	-12.6%	11.6µM*
Cc1ccc(NC(=O)/C(=C\c2ccc3c(c2)OCO3)NC(=O)c2ccco2)cc1	-10.1%	0.1%	6.5%	i	1.0%	i
Nn1cnnc1N/N=C/c1cc(Br)cc(Br)c1O	?	-21.2%	?	?	?	2.31µM*
Cc1ccc(NC(=O)c2cc([N+](=O)[O-])ccc2NCc2cccnc2)cc1Cl	11.1%	?	6.0%	i	?	i
CCn1nc(NC(=O)Cc2ccc(OC)cc2)c2cc3cccc(C)c3nc21	?	-3.3%	4.11µM*	i	12.0%	i
O=c1[nH]cnc2c1c(-c1ccccc1)cn2-c1ccccc1	-5.9%	13.0%	-2.0%	i	15.0%	?
O=C(COC(=O)c1ccccc1)NC1CCCCCC1	-12.3%	-6.2%	-16.5%	i	-2.4%	i
O=C(O)c1cccc(N/N=C/c2cc(Br)cc(Br)c2O)c1	·	-11.2%	2.3%	i	-8.3%	i
